Screens (PubChem BioAssay)
GPR151 activ: activators of human GPR151, primary screen, cell-based, PathHunter beta-arrestin, luminescence | PathHunter beta-arrestin GPR151 cells | activation, % at 11.2 µM | 650,000 tested, 1% active; in the data active means activation above about 4.9%;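 further: 0% = median of compound wells and 100% = cells with positive control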
TEAD-YAP block: TEAD-YAP interaction inhibition, primary screen, TEAD-YAP interaction inhibitor project, luminescence, HEK-TIYL cells; TEAD-Gal4/YAP UAS-luciferase luminescence; inhibition, % at 9.12 µM; 640,000 tested, 1.4% active; AID 1259422, 2018; in the data active means inhibition above about 32%;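 further: 0% = median of test compound wells and 100% = reference inhibitor wells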
FBW7 act: FBW7 E3 ligase activators, primary screen, biochemical, AlphaScreen, human; AlphaScreen FBW7–phospho-cyclin E peptide binding, activator screen; 650,000 tested, 0.13% active; normalized activity (activation), % at 26.1 µM; F-box/WD repeat-containing protein 7 (Homo sapiens), Q969H0; in the data active means normalized activity above about 1.9%;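 further: purified mutant Fbw7 with reduced substrate affinity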
MITF primary: MITF inhibitors, primary screen, biochemical, AlphaScreen, human; Microphthalmia-associated transcription factor (Homo sapiens), O75030; inhibition, % at 2.6 µM; AID 1259374, 2018; 650,000 tested, 0.91% active; AlphaScreen MITF homodimerization, bead proximity signal; in the data active means inhibition above about 50%;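 further: 0% = vehicle wells with protein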
GPR151 conf act: GPR151 activators, triplicate retest, confirmation, cell-based, PathHunter beta-arrestin, luminescence. GPR151 PathHunter beta-arrestin cells, 90 min; % of EA-reagent control over plate median. activation, % at 11.2 µM. shares compounds with GPR151 activ. 6,700 tested, under 10 active. AID 1508609, 2020;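 active means mean percent activation across replicates above the confirmation screen cutoff of 4.91%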
GPR119 ag: GPR119 activators in beta-arrestin cells, counter-screen for GPR151 activator project, cell-based, PathHunter beta-arrestin, luminescence, triplicate. activation, % at 11.2 µM. 6,700 tested, 0.3% active. AID 1508611, 2020. 90 min; 0 = compound-well median, 100 = enzyme-acceptor control. shares compounds with GPR151 activ;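 active means mean percent activation in the counterscreen above 29.09%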;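 further: counterscreen on off-target GPR119 to flag nonselective hits from the GPR151 activator screen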
Target sequence (Q8TDV5 whole entry, looked up): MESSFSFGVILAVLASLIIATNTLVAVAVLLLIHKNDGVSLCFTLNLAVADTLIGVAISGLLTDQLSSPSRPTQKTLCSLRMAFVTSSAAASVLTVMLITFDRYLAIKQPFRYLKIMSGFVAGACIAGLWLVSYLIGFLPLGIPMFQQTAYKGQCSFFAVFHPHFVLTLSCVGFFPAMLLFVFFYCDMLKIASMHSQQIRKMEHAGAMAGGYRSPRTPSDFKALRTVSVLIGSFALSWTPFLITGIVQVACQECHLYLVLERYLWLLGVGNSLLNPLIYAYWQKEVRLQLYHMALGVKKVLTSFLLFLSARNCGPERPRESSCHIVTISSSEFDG
Numbers without * were called inactive. Most compounds without a hit are left out; they make up all but 3.4% or so of the library.

How did Cc1cc(C)c2nc(SCC(=O)Nc3cc(C(N)=O)cc(C(N)=O)c3)cc(C)c2c1 do in these assays?
GPR151 activ: 0; TEAD-YAP block: -11; FBW7 act: 0; MITF primary: -12

Results for CCOc1ccccc1NC(=O)c1ccoc1C ?
GPR151 activ: 5.9*; TEAD-YAP block: 9; FBW7 act: 0; MITF primary: 6; GPR151 conf act: 1; GPR119 ag: -7

How did Cc1cc(C)nc(NS(=O)(=O)c2ccc(Nc3ncnc(N)c3[N+](=O)[O-])cc2)n1 do in these assays?
GPR151 activ: 2; TEAD-YAP block: -3; FBW7 act: 0; MITF primary: -1

What do the screens show for `COc1ccc(Cn2c(SCC(N)=O)nc3c(sc4cccc(F)c43)c2=O)cc1`?
GPR151 activ: -1; TEAD-YAP block: -5; FBW7 act: 0; MITF primary: 6

Results for COc1ccc(-c2cc(NC(=NCc3ccco3)SC)n[nH]2)c(OC)c1 ?
GPR151 activ: 0; TEAD-YAP block: 24; FBW7 act: 1; MITF primary: 10

Results for O=C(NC1CCCC1)N1CCN(c2nc3ccc(F)cc3s2)CC1 ?
GPR151 activ: 6.4*; TEAD-YAP block: -2; FBW7 act: 0; MITF primary: 6; GPR151 conf act: 0; GPR119 ag: 6

Results for O=C(NC1CCCCCCC1)c1cc(F)c(F)cc1Cl ?
GPR151 activ: -1; TEAD-YAP block: -52; FBW7 act: 0; MITF primary: 0

Results for CCc1ccccc1N(CC(=O)NC1CC2CCC1C2)S(C)(=O)=O (centres undefined) ?
GPR151 activ: 5.6*; TEAD-YAP block: 0; FBW7 act: 0; MITF primary: 8; GPR151 conf act: 0; GPR119 ag: -2

Results for Cc1cc(OCC(=O)NN2CCN(C)CC2)ccc1[N+](=O)[O-] ?
GPR151 activ: 1; TEAD-YAP block: -8; FBW7 act: 0; MITF primary: -8

What do the screens show for `O=C(CSCCc1ccccn1)Nc1ccc(I)cc1`?
GPR151 activ: 5.7*; TEAD-YAP block: -25; FBW7 act: 0; MITF primary: -14; GPR151 conf act: 0; GPR119 ag: 4

Results for CCOc1ccccc1N(C)C(=O)Cc1c(C(=O)O)[nH]c2ccccc12 ?
GPR151 activ: 1; TEAD-YAP block: 9; FBW7 act: 0; MITF primary: -4

What do the screens show for `Nc1cc([N+](=O)[O-])ccc1NS(=O)(=O)c1ccc(Cl)cc1`?
GPR151 activ: 1; TEAD-YAP block: -14; FBW7 act: 0; MITF primary: -4

What do the screens show for `NC(=O)c1c(NC(=O)c2cc3ccccc3oc2=O)sc2c1CCCCCC2`?
GPR151 activ: 28*; TEAD-YAP block: -21; FBW7 act: 1; MITF primary: -2; GPR151 conf act: 0; GPR119 ag: -1

How did C[n+]1ccccc1N1CC2(C)CC1CC(C)(C)C2 (centres undefined) do in these assays?
GPR151 activ: 2; TEAD-YAP block: 10; FBW7 act: 0; MITF primary: 4

What do the screens show for `CC1CCCN(c2c(-c3ccccc3)c(=O)c2=O)C1` (centres undefined)?
GPR151 activ: -1; TEAD-YAP block: -4; FBW7 act: 0; MITF primary: -12

How did CCC(C)NC(=O)CSCc1nc(-c2ccc(Cl)cc2)oc1C (centres undefined) do in these assays?
GPR151 activ: 3; TEAD-YAP block: 9; FBW7 act: 0; MITF primary: 1

What do the screens show for `Cc1ccc(S(=O)(=O)Nc2cccc(C(F)(F)F)c2)cc1[N+](=O)[O-]`?
GPR151 activ: 0; TEAD-YAP block: 4; FBW7 act: 0; MITF primary: 9

Results for CN1C(=O)C(C)(C)c2cc(S(=O)(=O)N3CCN(c4ccccc4F)CC3)ccc21 ?
GPR151 activ: 5.1*; TEAD-YAP block: -9; FBW7 act: 0; MITF primary: 1; GPR151 conf act: 0; GPR119 ag: 5

What do the screens show for `O=C(NNc1ccccc1)C(O)(c1ccccc1)c1cccs1` (centres undefined)?
GPR151 activ: 1; TEAD-YAP block: 12; FBW7 act: 0; MITF primary: 2

What do the screens show for `O=C(CSc1ncccn1)NCc1cccc(C(F)(F)F)c1`?
GPR151 activ: 5.8*; TEAD-YAP block: -26; FBW7 act: 0; MITF primary: 4; GPR151 conf act: 0; GPR119 ag: -9

What do the screens show for `O=C1N(C2Cc3ccccc3C2)C[C@@H]2C[C@@H](c3ccc4nsnc4c3)N3CCC[C@@]123`?
GPR151 activ: 9.4*; TEAD-YAP block: -27; FBW7 act: 1; MITF primary: -5; GPR151 conf act: 1; GPR119 ag: -3

What do the screens show for `COc1ccc(CCS(=O)(=O)Nc2ccc3c(c2)N(C(=O)C2CCCO2)CC3)cc1` (centres undefined)?
GPR151 activ: 5.8*; TEAD-YAP block: 4; FBW7 act: 0; MITF primary: 25; GPR151 conf act: -1; GPR119 ag: -16

How did O=C(Nc1ccc2c(c1)CN(C(=O)c1csnn1)CC2)C1CCCO1 (centres undefined) do in these assays?
GPR151 activ: -1; TEAD-YAP block: -12; FBW7 act: 0; MITF primary: 15

What do the screens show for `O=C(Nc1ccc(Cl)c(Cl)c1)OCc1ccco1`?
GPR151 activ: 6.0*; TEAD-YAP block: -15; FBW7 act: 0; MITF primary: 4; GPR151 conf act: 1; GPR119 ag: 0

Results for CCCCNC(=O)Cc1cn(C)c2ccccc12 ?
GPR151 activ: 5.1*; TEAD-YAP block: -26; FBW7 act: 0; MITF primary: 3; GPR151 conf act: 1; GPR119 ag: 7

How did CCCNC(=O)CN(C)c1nn2c(=O)cc(C)nc2s1 do in these assays?
GPR151 activ: -1; TEAD-YAP block: 5; FBW7 act: 1; MITF primary: 8

What do the screens show for `COc1cc(NC(=O)Nc2ccc(-c3nc4ccccc4o3)cc2)cc(OC)c1OC`?
GPR151 activ: 5.6*; TEAD-YAP block: -40; FBW7 act: 0; MITF primary: -9; GPR151 conf act: 0; GPR119 ag: 7
